These results are taken from PubChem BioAssay (NCATS).

The structures appear in SMILES notation. Results filed as inconclusive are left out. Entries that show only a call come without a potency. The source made the active and inactive calls. The call rests on the fitted dose curve; in most records, active means well fitted inhibition curve with a large enough effect; inconclusive means small, poorly fitted or top-dose-only effect; inactive means flat fitted curve, though single readings scatter.

Experiment [1] concerns the target Glutathione peroxidase 1 (Homo sapiens) (UniProt P07203). Nature of the experiment: Primary qHTS Assay for Inhibitors of Recombinant Selenoprotein Glutathione Peroxidase 1 (GPX1) (AID 1845191). In outline:
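Recombinant GPX1 (10 nM final) was preincubated with compound for 30 min at room temperature, then reacted with 1 mM GSH, 0.5 mM CHP, 0.5 mM NADPH and 100 nM glutathione reductase; NADPH fluorescence (340/450 nm) was read at 0 and 15 min.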
On the technique in general: qHTS replaces the single test concentration by a dilution series.

In experiment [2] the target is Phospholipid hydroperoxide glutathione peroxidase GPX4 (Homo sapiens) (UniProt P36969). Briefly: Primary qHTS Assay for Inhibitors of Recombinant Selenoprotein Glutathione Peroxidase 4 (GPX4) (AID 1845192). In outline:
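GR-coupled readout: 100 nM GR, 1 mM GSH, 0.5 mM NADPH; NADPH fluorescence (ex 340/em 450 nm) read at t=0 and after 15 min RT. GPX4 200 nM, preincubated 30 min with compound; substrate 0.5 mM CHP.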
Further: nearly all actives have a fitted effect of over 65% in size.

Glutathione peroxidase 1 (Homo sapiens), sequence (P07203 whole entry, looked up): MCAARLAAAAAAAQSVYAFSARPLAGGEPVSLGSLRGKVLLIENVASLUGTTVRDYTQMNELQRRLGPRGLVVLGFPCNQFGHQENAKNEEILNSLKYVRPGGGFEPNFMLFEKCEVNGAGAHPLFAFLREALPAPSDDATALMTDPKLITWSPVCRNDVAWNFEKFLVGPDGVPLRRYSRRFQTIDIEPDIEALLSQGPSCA
Phospholipid hydroperoxide glutathione peroxidase GPX4 (Homo sapiens), sequence (P36969 whole entry, looked up): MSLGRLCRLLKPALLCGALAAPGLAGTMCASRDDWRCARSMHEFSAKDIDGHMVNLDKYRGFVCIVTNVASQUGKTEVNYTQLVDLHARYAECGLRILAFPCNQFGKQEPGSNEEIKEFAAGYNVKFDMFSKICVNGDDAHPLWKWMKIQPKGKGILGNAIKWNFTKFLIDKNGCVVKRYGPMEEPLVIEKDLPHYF

As to `COc1cccc(C(=O)NCCN2CCN(c3ccc(Cl)cc3)CC2)c1`, the Potency entry in experiment [1] and in experiment [2] was “inactive” throughout.
For `CCOc1ccc2nc(S(N)(=O)=O)sc2c1`, the Potency result in experiment [1] and in experiment [2] was “inactive” in each case.
Turning to `CN1CCc2ccccc2Cc2[nH]c3ccccc3c2CC1`, the Potency result in experiment [1] and in experiment [2] was “inactive” each time.
On to `CCN1/C(=C/C(C)=O)Sc2ccc(OC)cc21`, for which the Potency entry in experiment [1] and in experiment [2] was “inactive” each time.
Regarding `CCCOC(=O)c1ccc(O)cc1`, the Potency result in experiment [1] and in experiment [2] was “inactive” throughout.
In the case of `CCCCCCCCCCCCOCCO`, the Potency entry in experiment [1] and in experiment [2] was “inactive” in each case.
As to `c1ccc2sc(SSc3nc4ccccc4s3)nc2c1`, the Potency entry in experiment [1] and in experiment [2] was “inactive” throughout.
Take `O=S(=O)(c1cccc2c(I)cccc12)N1CCCNCC1`: the Potency result in experiment [1] and in experiment [2] was “inactive” throughout.
As to `O=C(c1cc(O)c(O)c([N+](=O)[O-])c1)c1ccccc1F`, the Potency entry in experiment [1] and in experiment [2] was “inactive” each time.
For `CC(C)(NS(=O)(=O)c1ccc(Oc2ccc(F)cc2)cc1)C(=O)NO`, the Potency entry in experiment [1] and in experiment [2] was “inactive” each time.
As to `CC(C)(C)c1ccc(S(=O)(=O)/C=C/C#N)cc1`, the Potency entry in experiment [1] and in experiment [2] was “inactive” throughout.
With `Cn1ncc(S(=O)(=O)Cc2ccccc2)c(Br)c1=O`, the Potency result in experiment [1] and in experiment [2] was “inactive” throughout.
In the case of `NC(=O)C(=O)O`, the Potency result in experiment [1] and in experiment [2] was “inactive” each time.
Turning to `CC[C@@H](C)[C@H]1O[C@]2(CC[C@@H]1C)C[C@@H]1C[C@@H](C/C=C(\C)[C@@H](O[C@H]3C[C@H](OC)[C@@H](O[C@H]4C[C@H](OC)[C@@H](O)[C@H](C)O4)[C@H](C)O3)[C@@H](C)/C=C/C=C3\CO[C@@H]4[C@H](O)C(C)=C[C@@H](C(=O)O1)[C@]34O)O2`, the Potency entry in experiment [1] and in experiment [2] was “inactive” throughout.
As for `CNc1ncnc2c1ncn2[C@@H]1O[C@H](CO)[C@@H](O)[C@H]1O`, the Potency result in experiment [1] and in experiment [2] was “inactive” in each case.
Turning to `COc1ccc(Br)cc1S(=O)(=O)NC(=O)/C=C/c1ccccc1Cc1ccc2ccccc2c1`, the Potency result in experiment [1] and in experiment [2] was “inactive” in each case.
In the case of `COc1cc(OC)cc(-c2cc3cnc(N)nc3nc2NC(=O)NC(C)(C)C)c1`, the Potency result in experiment [1] and in experiment [2] was “inactive” in each case.
On to `Cc1cn([C@H]2CC(N=[N+]=[N-])[C@@H](CO)O2)c(=O)[nH]c1=O` (stereo partly specified), for which the Potency result in experiment [1] and in experiment [2] was “inactive” in each case.
Consider `O=P(O)(O)C(Cl)(Cl)P(=O)(O)O`, for which the Potency result in experiment [1] and in experiment [2] was “inactive” each time.
With `Nc1nc(Cl)nc2c1ncn2[C@@H]1O[C@H](CO)[C@@H](O)[C@H]1O`, the Potency result in experiment [1] and in experiment [2] was “inactive” throughout.
Regarding `CCCCCCCCc1ccc(-c2ccc(C(=O)O)cc2)cc1`, the Potency result in experiment [1] and in experiment [2] was “inactive” in each case.
`CCCCCCCC/C=C\CCCCCCCC(=O)NCCO`: the Potency entry in experiment [1] and in experiment [2] was “inactive” throughout.
On to `CC(C)c1cccc(C(C)C)c1N1C(=O)c2ccc(O)cc2C1=O`, for which the Potency entry in experiment [1] and in experiment [2] was “inactive” throughout.
Take `COc1cc(C(O)CO)ccc1OS(=O)(=O)O` (stereo unspecified): the Potency result in experiment [1] and in experiment [2] was “inactive” throughout.
For the compound `Nc1ncnc2c1ncn2[C@@H]1O[C@H](COP(=O)(O)CP(=O)(O)OP(=O)(O)O)[C@@H](O)[C@H]1O`, the Potency entry in experiment [1] and in experiment [2] was “inactive” throughout.
With `CSc1nc(N)c2ncn([C@@H]3O[C@H](COP(=O)(O)OP(=O)(O)OP(=O)(O)O)[C@@H](O)[C@H]3O)c2n1`, the Potency entry in experiment [1] and in experiment [2] was “inactive” in each case.
For `CCCCCCCC/C=C/C(=O)O`, the Potency entry in experiment [1] and in experiment [2] was “inactive” throughout.
As for `Oc1ccc(C2CNCc3sccc32)cc1O` (stereo unspecified), the Potency entry in experiment [1] and in experiment [2] was “inactive” throughout.
Regarding `C[N+]1(C)CCC(OC(=O)C(c2ccccc2)c2ccccc2)CC1`, the Potency result in experiment [1] and in experiment [2] was “inactive” in each case.
Turning to `CCCCC1C(=O)N(c2ccccc2)N(c2ccc(O)cc2)C1=O` (stereo unspecified), the Potency entry in experiment [1] and in experiment [2] was “inactive” throughout.
For `CC(C)Cc1ccc([C@H](C)C(=O)O)cc1`, the Potency result in experiment [1] and in experiment [2] was “inactive” throughout.
For `COc1ccc(C(=O)/C(Cc2cc(OC)c(OC)c(OC)c2)=C(\C(=O)O)c2ccc3c(c2)OCO3)cc1`, the Potency entry in experiment [1] and in experiment [2] was “inactive” in each case.
`Cc1ccc(O)c(N=Nc2ccccc2)n1`: the Potency result in experiment [1] and in experiment [2] was “inactive” in each case.
With `O=C1NC(=O)/C(=C/c2ccc3nccnc3c2)S1`, the Potency entry in experiment [1] and in experiment [2] was “inactive” throughout.
Consider `Cc1ccc(C(=O)c2ccc(CC(=O)O)n2C)cc1`, for which the Potency entry in experiment [1] and in experiment [2] was “inactive” each time.
Turning to `Nc1nc2ccc(Cl)cc2n2c(-c3ccccc3)nnc12`, the Potency entry in experiment [1] and in experiment [2] was “inactive” throughout.
For the compound `O=C(Nc1ccccc1)c1cc([N+](=O)[O-])ccc1Cl`, the Potency result in experiment [1] and in experiment [2] was “inactive” each time.
As to `Cc1cc2c(cc1Cl)N(C(=O)Nc1ccc(Oc3cccnc3C)nc1)CC2`, the Potency result in experiment [1] and in experiment [2] was “inactive” each time.
On to `CN1CCc2cccc3c2C1Cc1ccc(O)c(O)c1-3` (stereo unspecified), for which the Potency result in experiment [1] and in experiment [2] was “inactive” in each case.
Take `COc1ccc2c(c1)CCC1C2CC[C@@]2(C)C1CC[C@@H]2NCCCCCCN1C(=O)CCC1=O` (stereo partly specified): the Potency result in experiment [1] and in experiment [2] was “inactive” each time.
`CCOC(=O)C1=C(C)NC(C)=C(C(=O)OCC)C1c1c(F)c(F)c(F)c(F)c1F`: the Potency result in experiment [1] and in experiment [2] was “inactive” throughout.
Turning to `Nc1ccn([C@@H]2O[C@H](CO)[C@@H](O)[C@@H]2O)c(=O)n1`, the Potency result in experiment [1] and in experiment [2] was “inactive” in each case.
Consider `CCCCCCCCCCCCCCCC(=O)OC(C)C`, for which the Potency entry in experiment [1] and in experiment [2] was “inactive” in each case.
